Source: PubChem BioAssay (Tox21)
Results filed as inconclusive are left out. Activity calls are given as the source filed them. Unless noted, calls follow the shape of the dose curve; as a rule, active = well fitted curve in the direction sought with a large enough effect in the repeat runs; inconclusive = weak or mixed curves; inactive = no such curve, though single readings can be large; an effect the other way counts as inactive or inconclusive.

Legend:
[1] = qHTS assay to identify aromatase inhibitors - cell viability counter screen (AID 743084);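 also: cells stimulated with testosterone during compound exposure; nearly all actives have a fitted effect of over 55% in size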; also: potency is read from the fitted curve at half-maximal effect
[2] = qHTS assay to identify small molecule that activate the aryl hydrocarbon receptor (AhR) signaling pathway - cell viability counter screen (AID 743086); also: nearly all actives have a fitted effect of over 45% in size; also: potency is read from the fitted curve at half-maximal effect
In short: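 HepG2-AhR-luc (HG2L7.5c1) cells, 4000/well, were preincubated 5 h at 37C, exposed to compound in qHTS format for 24 hr at 37C, then given CellTiter-Fluor for 30 min; viability was read as fluorescence in the reporter wells.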

[3] = molecular target: Peroxisome proliferator-activated receptor gamma (Homo sapiens) (UniProt P37231); assay: qHTS assay to identify small molecule agonists of the peroxisome proliferator-activated receptor gamma (PPARg) signaling pathway (AID 743094; active = well fitted activation curve with a large enough effect in the signal ratio in the repeat runs, not every such curve was filed as active; the % refers to the signal ratio)
Chain of Peroxisome proliferator-activated receptor gamma (Homo sapiens) (P37231 whole entry, looked up): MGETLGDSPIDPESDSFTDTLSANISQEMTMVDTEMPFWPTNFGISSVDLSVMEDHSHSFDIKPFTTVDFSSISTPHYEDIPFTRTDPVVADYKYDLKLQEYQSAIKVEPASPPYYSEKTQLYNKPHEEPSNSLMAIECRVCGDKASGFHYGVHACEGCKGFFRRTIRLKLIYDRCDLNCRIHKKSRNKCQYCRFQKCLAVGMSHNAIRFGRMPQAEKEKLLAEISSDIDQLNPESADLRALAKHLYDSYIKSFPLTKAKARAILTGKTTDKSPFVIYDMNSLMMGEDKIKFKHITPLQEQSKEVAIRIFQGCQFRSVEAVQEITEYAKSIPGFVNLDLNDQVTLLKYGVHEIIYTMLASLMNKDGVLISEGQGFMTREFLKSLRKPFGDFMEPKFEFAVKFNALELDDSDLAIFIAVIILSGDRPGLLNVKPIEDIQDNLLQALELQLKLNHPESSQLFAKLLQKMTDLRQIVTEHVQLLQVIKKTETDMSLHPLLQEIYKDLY
In short: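 GeneBLAzer PPARg UAS-bla HEK293H cells were plated, rested 5 h, then exposed to compounds for 17 h at 37C. Beta-lactamase activity was read by LiveBLAzer B/G FRET substrate fluorescence after 1 h at room temperature.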

[4] = qHTS assay to identify small molecule antagonists of the peroxisome proliferator-activated receptor gamma (PPARg) signaling pathway - cell viability counter screen (AID 743194); conditions: Potency: co-treated with 50 nM rosiglitazone unless noted; also: nearly all actives have a fitted effect of over 55% in size; also: potency is read from the fitted curve at half-maximal effect
In short: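 PPARg-UAS-bla HEK293H cells were plated, rested 5 h at 37 C, then treated with compounds plus rosiglitazone (50 nM final) for 17 h at 37 C; viability was then read by CellTiter-Glo luminescence after 30 min at room temperature.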

[5] = qHTS assay for small molecule agonists of the antioxidant response element (ARE) signaling pathway - cell viability counter screen (AID 743203; calls by dose curve; also: nearly all actives have a fitted effect of over 55% in size; also: potency is read from the fitted curve at half-maximal effect)
In short: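 ARE-bla HepG2 cells were plated, rested 5 h at 37C/5% CO2, then exposed to compounds in DMSO for 16 h. Viability was read as CellTiter-Glo luminescence after 30 min at room temperature, in the same wells as the ARE screen.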

[6] = qHTS assay for small molecule activators of the heat shock response signaling pathway - cell viability counter screen (AID 743209); also: nearly all actives have a fitted effect of over 50% in size; also: potency is read from the fitted curve at half-maximal effect
In short: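 HSE-bla HeLa cells plated overnight, then exposed to Tox21 compounds (23 nL in DMSO) for 5 h at 37 C. After the bla reporter read, CellTiter-Glo was added in the same wells and luminescence read after 30 min at room temperature.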

[7] = qHTS assay for small molecule activators of the heat shock response signaling pathway (AID 743210; active = well fitted activation curve with a large enough effect in the signal ratio in the repeat runs, with a control signal flat, not every such curve was filed as active; the % refers to the signal ratio;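 also: HeLa cells with beta-lactamase reporter driven by heat shock elements; series mostly up to about 63 µM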)
In short: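 Reporter gene assay: HeLa cells stably bearing an HSE-bla construct, compound treatment 5 h at 37 C, LiveBLAzer substrate 2.5 h at RT, fluorescence intensity.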

[8] = qHTS assay to identify small molecule agonists of the peroxisome proliferator-activated receptor delta (PPARd) signaling pathway - cell viability counter screen (AID 743211); also: nearly all actives have a fitted effect of over 55% in size; also: potency is read from the fitted curve at half-maximal effect
In short: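 Tox21 library compounds, delivered in DMSO, were incubated 17 h with PPARd-bla HEK293H cells; cytotoxicity was taken from CellTiter-Glo luminescence read 30 min after reagent addition.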

[9] = molecular target: Peroxisome proliferator-activated receptor delta (Homo sapiens) (UniProt Q03181); assay: qHTS assay to identify small molecule agonists of the peroxisome proliferator-activated receptor delta (PPARd) signaling pathway (AID 743212; calls by dose curve)
Chain of Peroxisome proliferator-activated receptor delta (Homo sapiens) (Q03181 whole entry, looked up): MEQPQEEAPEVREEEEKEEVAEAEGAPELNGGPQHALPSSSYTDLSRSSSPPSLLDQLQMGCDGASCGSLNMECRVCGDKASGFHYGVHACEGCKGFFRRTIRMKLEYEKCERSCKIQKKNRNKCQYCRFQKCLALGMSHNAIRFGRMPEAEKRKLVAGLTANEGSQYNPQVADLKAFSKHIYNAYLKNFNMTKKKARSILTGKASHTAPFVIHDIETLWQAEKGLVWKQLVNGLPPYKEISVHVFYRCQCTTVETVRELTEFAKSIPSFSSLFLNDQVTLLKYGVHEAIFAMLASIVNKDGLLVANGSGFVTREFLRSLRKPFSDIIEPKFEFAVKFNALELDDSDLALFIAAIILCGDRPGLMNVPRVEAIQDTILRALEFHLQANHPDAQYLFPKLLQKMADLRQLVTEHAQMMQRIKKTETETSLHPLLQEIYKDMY
In short: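 A PPARd-bla HEK293H line with beta-lactamase under an Upstream Activator Sequence is treated with compounds at 37 C. Substrate loading for 2 h at room temperature precedes the fluorescence measurement.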

[10] = molecular target: Peroxisome proliferator-activated receptor delta (Homo sapiens) (UniProt Q03181); assay: qHTS assay to identify small molecule antagonists of the peroxisome proliferator-activated receptor delta (PPARd) signaling pathway (AID 743215; active = well fitted inhibition curve with a large enough effect in the signal ratio in the repeat runs, not every such curve was filed as active; the % refers to the signal ratio;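 also: cells stimulated with agonist L165041 at 300 nM final during compound exposure; series mostly up to about 62 µM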)
In short: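 PPARd-bla HEK293H cells (UAS-bla reporter) preincubated 5 h, then given compound plus 300 nM final L165041 agonist for 17 h at 37 C. Beta-lactamase activity read by LiveBLAzer B/G FRET substrate fluorescence after 2 h at room temperature.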

[11] = molecular target: Bile acid receptor (Homo sapiens) (UniProt Q96RI1); assay: qHTS assay to identify small molecule antagonists of the farnesoid-X-receptor (FXR) signaling pathway (AID 743217; active = well fitted inhibition curve with a large enough effect in the signal ratio in the repeat runs, not every such curve was filed as active; the % refers to the signal ratio)
Chain of Bile acid receptor (Homo sapiens) (Q96RI1 whole entry, looked up): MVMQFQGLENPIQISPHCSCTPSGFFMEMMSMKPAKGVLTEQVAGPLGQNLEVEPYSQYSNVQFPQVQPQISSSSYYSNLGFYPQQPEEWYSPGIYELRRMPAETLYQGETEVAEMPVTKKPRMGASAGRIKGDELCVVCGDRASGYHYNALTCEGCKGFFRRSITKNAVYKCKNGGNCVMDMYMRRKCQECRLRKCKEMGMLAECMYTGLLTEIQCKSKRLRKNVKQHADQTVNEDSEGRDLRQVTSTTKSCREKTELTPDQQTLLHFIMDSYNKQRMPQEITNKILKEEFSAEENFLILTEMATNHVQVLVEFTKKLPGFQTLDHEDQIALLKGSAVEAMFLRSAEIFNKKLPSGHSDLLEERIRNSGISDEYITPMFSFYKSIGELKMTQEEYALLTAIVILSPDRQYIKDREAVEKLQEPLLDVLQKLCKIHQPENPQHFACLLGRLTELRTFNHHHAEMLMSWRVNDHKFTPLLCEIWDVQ
In short: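 FXR-UAS-bla HEK 293T cells (beta-lactamase reporter) given compound plus chenodeoxycholic acid (50 uM final), 16 h at 37C. LiveBLAzer B/G FRET substrate added for 2 h at room temperature; fluorescence read.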

[12] = qHTS assay to identify small molecule agonists of the farnesoid-X-receptor (FXR) signaling pathway - cell viability counter screen (AID 743218); also: nearly all actives have a fitted effect of over 45% in size; also: potency is read from the fitted curve at half-maximal effect
In short: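 FXR-UAS-bla HEK 293T cells exposed to compounds for 16 h at 37C. Cytotoxicity read in the same wells by CellTiter-Glo luminescence after 30 min at room temperature, following the beta-lactamase FRET read.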

[13] = qHTS assay to identify small molecule antagonists of the farnesoid-X-receptor (FXR) signaling pathway - cell viability counter screen (AID 743221; active = well fitted cell-killing curve with a large enough effect in the repeat runs, not every such curve was filed as active; also: nearly all actives have a fitted effect of over 50% in size; also: potency is read from the fitted curve at half-maximal effect)
In short: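 Cytotoxicity is taken from ATP luminescence (CellTiter-Glo, 30 min, room temperature) in FXR-bla HEK 293T cells previously incubated 16 h at 37 C with compound and chenodeoxycholic acid at 50 uM final.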

[14] = molecular target: Vitamin D3 receptor (Homo sapiens) (UniProt P11473); assay: qHTS assay to identify small molecule agonists of the vitamin D receptor (VDR) signaling pathway (AID 743222; calls by dose curve)
Chain of Vitamin D3 receptor (Homo sapiens) (P11473 whole entry, looked up): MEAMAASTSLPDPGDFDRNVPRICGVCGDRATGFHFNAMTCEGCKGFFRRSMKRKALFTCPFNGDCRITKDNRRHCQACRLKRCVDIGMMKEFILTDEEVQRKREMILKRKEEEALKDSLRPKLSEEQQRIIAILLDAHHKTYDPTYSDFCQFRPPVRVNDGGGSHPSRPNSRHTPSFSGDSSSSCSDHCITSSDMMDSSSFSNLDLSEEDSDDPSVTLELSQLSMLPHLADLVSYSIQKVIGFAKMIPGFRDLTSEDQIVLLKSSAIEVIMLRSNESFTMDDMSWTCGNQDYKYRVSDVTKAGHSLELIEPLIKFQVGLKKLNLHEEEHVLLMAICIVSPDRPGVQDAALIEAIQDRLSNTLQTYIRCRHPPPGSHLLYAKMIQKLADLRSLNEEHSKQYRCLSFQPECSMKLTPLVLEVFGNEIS
In short: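 VDR-bla cells plated 4 h at 37 C, then exposed to compounds for 16 h at 37 C. Beta-lactamase reporter activity measured by fluorescence after 2 h room-temperature loading with LiveBLAzer B/G FRET substrate.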

[15] = molecular target: Vitamin D3 receptor (Homo sapiens) (UniProt P11473); assay: qHTS assay to identify small molecule antagonists of the vitamin D receptor (VDR) signaling pathway (AID 743223; active = well fitted inhibition curve with a large enough effect in the signal ratio in the repeat runs, not every such curve was filed as active; the % refers to the signal ratio)
In short: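 Quantitative HTS in VDR-bla reporter cells stimulated with 1alpha,25-dihydroxyvitamin D3, 3 nM final. Compound exposure 16 h, 37C, 5% CO2. Read-out: beta-lactamase FRET substrate fluorescence, 2 h RT.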

[16] = molecular target: Peroxisome proliferator-activated receptor gamma (Homo sapiens) (UniProt P37231); assay: qHTS assay to identify small molecule antagonists of the peroxisome proliferator-activated receptor gamma (PPARg) signaling pathway (AID 743191; calls by dose curve; also: series mostly up to about 63 µM; nearly all actives have a fitted effect of over 30% in size)
In short: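 GeneBLAzer PPARg UAS-bla HEK293H cells carrying a UAS-driven beta-lactamase reporter were plated at 3000 cells/well, preincubated 5 h at 37C, then given compound for 17 h at 37C; LiveBLAzer B/G FRET substrate was read after 1 h at room temperature.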

[17] = qHTS assay to identify small molecule antagonists of the peroxisome proliferator-activated receptor delta (PPARd) signaling pathway - cell viability counter screen (AID 743213); also: nearly all actives have a fitted effect of over 50% in size; also: potency is read from the fitted curve at half-maximal effect
In short: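 PPARd-bla HEK293H cells (3000/well) got compound plus 300 nM L165041 agonist for 17 h at 37 C. Viability in the same wells came from CellTiter-Glo luminescence after 30 min at room temperature.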

[18] = qHTS assay for small molecule agonists of the antioxidant response element (ARE) signaling pathway (AID 743202; active = well fitted activation curve with a large enough effect in the signal ratio in the repeat runs, not every such curve was filed as active; the % refers to the signal ratio; also: potency is read from the fitted curve at half-maximal effect)
In short: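 Compounds delivered in DMSO to ARE-bla HepG2 cells (2,000 cells/well, pre-incubated 5 h) and left 16 h at 37 C. LiveBLAzer B/G FRET substrate then added for 2 h at RT before fluorescence reading.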

[19] = molecular target: Bile acid receptor (Homo sapiens) (UniProt Q96RI1); assay: qHTS assay to identify small molecule agonists of the farnesoid-X-receptor (FXR) signaling pathway (AID 743220; active = well fitted activation curve with a large enough effect in the signal ratio in the repeat runs, not every such curve was filed as active; the % refers to the signal ratio)
In short: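 Beta-lactamase reporter under UAS control in GeneBLAzer FXR HEK 293T cells (5000/well) measured with LiveBLAzer FRET substrate after 2 h at room temperature. Compound exposure lasted 16 h at 37C.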

[20] = molecular target: Aryl hydrocarbon receptor (Homo sapiens) (UniProt P35869); assay: qHTS assay to identify small molecule that activate the aryl hydrocarbon receptor (AhR) signaling pathway (AID 743085);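 also: HG2L7.5c1 human HepG2 liver cells with stably integrated DRE-driven firefly reporter; series mostly up to about 70 µM; nearly all actives have a fitted effect of over 15% in size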
Chain of Aryl hydrocarbon receptor (Homo sapiens) (P35869 whole entry, looked up): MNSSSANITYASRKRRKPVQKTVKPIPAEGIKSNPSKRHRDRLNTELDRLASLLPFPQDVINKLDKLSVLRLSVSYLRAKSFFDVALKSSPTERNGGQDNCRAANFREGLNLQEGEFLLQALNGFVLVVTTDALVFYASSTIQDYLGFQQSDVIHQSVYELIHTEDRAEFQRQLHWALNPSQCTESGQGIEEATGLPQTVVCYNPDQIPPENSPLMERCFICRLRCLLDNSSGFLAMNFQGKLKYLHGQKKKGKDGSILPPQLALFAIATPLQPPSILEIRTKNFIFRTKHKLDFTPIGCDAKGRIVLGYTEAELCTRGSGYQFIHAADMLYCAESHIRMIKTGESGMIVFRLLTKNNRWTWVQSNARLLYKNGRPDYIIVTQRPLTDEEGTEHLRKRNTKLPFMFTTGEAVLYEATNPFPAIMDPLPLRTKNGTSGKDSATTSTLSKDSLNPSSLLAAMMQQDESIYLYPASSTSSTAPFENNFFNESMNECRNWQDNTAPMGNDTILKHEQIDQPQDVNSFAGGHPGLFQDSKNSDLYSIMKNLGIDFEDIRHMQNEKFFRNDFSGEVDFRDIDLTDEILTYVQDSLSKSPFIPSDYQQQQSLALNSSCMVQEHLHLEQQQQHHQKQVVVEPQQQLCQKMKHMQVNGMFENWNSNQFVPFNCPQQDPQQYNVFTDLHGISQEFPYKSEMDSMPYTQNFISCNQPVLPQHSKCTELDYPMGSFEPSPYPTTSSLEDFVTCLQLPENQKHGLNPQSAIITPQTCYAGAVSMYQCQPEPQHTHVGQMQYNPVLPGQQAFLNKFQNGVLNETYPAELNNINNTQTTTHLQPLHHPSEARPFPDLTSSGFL
In short: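 A multiplexed format paired cell viability (CellTiter-Fluor fluorescence) with AhR-dependent luciferase output (ONE-Glo luminescence) in the same wells of HepG2 DRE-luc cells after 24 h compound exposure at 37C.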

Measured: Potency

CC(C)C(Br)C(=O)NC(N)=O (stereo unspecified)
not listed: [16] | [17] | [18] | [19] | [20]
inactive: all other assays above

CCC1COC(Cn2cncn2)(c2ccc(Cl)cc2Cl)O1 (stereo unspecified)
not listed: [7] | [9] | [11] | [18] | [19] | [20]
inactive: all other assays above

Clc1ccc(C2(Cn3cncn3)OCCO2)c(Cl)c1
inactive: [1] | [4] | [5] | [6] | [7] | [8] | [9] | [17] | [10] | [12] | [13]

CCCCn1cc[n+](C)c1 (tested in a mixture with another compound)
inactive: [1] | [2] | [4] | [5] | [6] | [8] | [17] | [12] | [13]

CC[C@H](C)[C@H]1O[C@]2(C=C[C@@H]1C)C[C@@H]1C[C@@H](C/C=C(\C)[C@@H](O[C@H]3C[C@H](OC)[C@@H](O[C@H]4C[C@H](OC)[C@@H](NC)[C@H](C)O4)[C@H](C)O3)[C@@H](C)/C=C/C=C3\CO[C@@H]4[C@H](O)C(C)=C[C@@H](C(=O)O1)[C@]34O)O2
active: [1] 9.69 µM | [4] 2.45 µM | [5] 4.33 µM | [6] 13.8 µM | [8] 3.09 µM | [17] 3.89 µM | [12] 5.49 µM | [13] 8.71 µM

CC(=O)O.CC(=O)O.CC(=O)O.CC(=O)O.CC(=O)O.CC(=O)O.CC(=O)O.O.O.[Cr].[Cr].[Cr]
inactive: [1] | [2] | [4] | [5] | [6] | [17] | [12] | [13]

CCCCON=O
not listed: [2] | [3] | [8] | [9] | [11] | [17] | [19] | [20]
inactive: all other assays above

C1=CCC=C1
inactive: [1] | [2] | [4] | [18] | [5] | [6] | [8] | [17] | [12] | [13] | [14]

O=C(NC(=O)c1ccccc1Cl)Nc1ccc(OC(F)(F)F)cc1
not listed: [2] | [9] | [11] | [18] | [20]
inactive: all other assays above

CCCC[N+]1(C)CCCC1 (tested in a mixture with another compound)
inactive: [1] | [4] | [5] | [6] | [7] | [8] | [12] | [13]

COc1ccc(Cc2nccc3cc(OC)c(OC)cc23)cc1OC
not listed: [2] | [10] | [11] | [14] | [15] | [18] | [19] | [20]
inactive: all other assays above

[C-]1=CC=CC1.[Cl][Zr+2][Cl].c1cc[cH-]c1
inactive: [1] | [2] | [4] | [18] | [5] | [6] | [8] | [17] | [12] | [13] | [14]

COc1ccc2c(c1OC)C(=O)O[C@@H]2[C@H]1c2cc3c(cc2CCN1C)OCO3
active: [1] 2.15 µM
not listed: [2] | [4] | [7] | [11] | [14] | [15] | [19] | [20]
inactive: all other assays above

O=[N+]([O-])c1cccc2cccc([N+](=O)[O-])c12
active: [18] 9.73 µM
not listed: [3] | [7] | [10] | [16] | [17] | [20]
inactive: all other assays above

COC(=O)N(OC)c1ccccc1COc1ccn(-c2ccc(Cl)cc2)n1
inactive: [20] | [2] | [3] | [6] | [12] | [19] | [13] | [14]
active: [18] 0.433 µM | [5] 43.3 µM

CSC(=O)c1c(C(F)F)nc(C(F)(F)F)c(C(=O)SC)c1CC(C)C
inactive: [1] | [4] | [18] | [6] | [10] | [12] | [13]

CCN(CC)Cc1nccn1-c1ccc([N+](=O)[O-])cc1C(=O)c1ccccc1Cl
active: [18] 21.1 µM
not listed: [3] | [8] | [9] | [11] | [16] | [17] | [19] | [20]
inactive: all other assays above

CC(=O)[O][Sn]([c]1ccccc1)([c]1ccccc1)[c]1ccccc1
active: [1] 0.344 µM | [2] 0.77 µM | [4] 0.138 µM | [5] 0.0344 µM | [6] 15.5 µM | [8] 0.0977 µM | [17] 0.275 µM | [12] 0.0977 µM | [13] 0.138 µM

O=C1C[C@@H]2OCC=C3CN4CC[C@]56c7ccccc7N1[C@H]5[C@H]2[C@H]3C[C@H]46
inactive: [1] | [4] | [18] | [5] | [6] | [8] | [17] | [13]
